Experimental data from PubChem BioAssay (NCI).
About 83,000 compounds went through this panel and 20% of them were active in at least one assay; those are over-represented in the sample as a whole.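 Plates (96-well) were seeded with cells, treated with compound at one concentration, and incubated for 48 hours before percent growth was determined.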 Activity calls are given as the source filed them. Rule for the calls: active = growth percent below 10; inactive = the rest.

Key:
Assay in all cases: NCI-60 one-dose screen, 48 h (100 = growth as untreated, 0 = no growth, -100 = all killed)
Details in all cases: 10 µM unless noted
[1] = tested on: DU-145 prostate
[2] = tested on: K-562 leukemia
[3] = tested on: MALME-3M melanoma
[4] = tested on: RXF 393 renal
[5] = tested on: SF-268 CNS
[6] = tested on: SF-295 CNS
[7] = tested on: SF-539 CNS
[8] = tested on: UACC-257 melanoma
[9] = tested on: M14 melanoma
[10] = tested on: HCT-15 colon
[11] = tested on: HT29 colon
[12] = tested on: SNB-75 CNS
[13] = tested on: SNB-19 CNS
[14] = tested on: U251 CNS
[15] = tested on: PC-3 prostate
[16] = tested on: SK-MEL-5 melanoma
[17] = tested on: UACC-62 melanoma
[18] = tested on: LOX IMVI melanoma
[19] = tested on: SK-MEL-28 melanoma
[20] = tested on: MDA-MB-231 breast

Measured: growth

CN1C(=O)CNC(=O)[C@H](NC(=O)c2nc3ccccc3cc2O)CSSC[C@H]1C(=O)NCCCc1nc2ccccc2cc1O
active: [18] -52.4%
inactive: [1] 42.3% | [2] 18.4% | [3] 110% | [4] 102% | [5] 49.5% | [6] 91.9% | [7] 82% | [8] 83.9% | [9] 14.3% | [10] 93.3% | [11] 17.7% | [12] 151% | [13] 100% | [14] 69.1% | [15] 44.7% | [16] 35.2% | [17] 18.9% | [19] 61.9%

N#CC1=C(N)Oc2c(sc3c(Br)cccc23)C1c1ccc(Br)cc1 (stereo not given)
active: [1] 8.77% | [2] 8.24% | [4] -2.19% | [6] 0.128% | [7] -14.2% | [9] -0.594% | [11] 1.76%
inactive: [3] 60% | [5] 33.9% | [8] 41.4% | [10] 22.4% | [12] 15% | [13] 52.6% | [14] 14% | [15] 15.3% | [16] 15.6% | [17] 21.2% | [18] 21.6% | [19] 50.6%

COc1ccc(-c2nnc(COc3ccc(Cl)cc3Cl)o2)cc1OC
inactive: [1] 22.6% | [2] 65.1% | [5] 45.7% | [6] 23.5% | [7] 83.6% | [8] 37.7% | [9] 45% | [10] 49.5% | [11] 28.7% | [13] 44.6% | [14] 37.2% | [15] 43.7% | [16] 28.2% | [17] 43.7% | [18] 16.1% | [19] 67.2%
active: [3] -1.79% | [4] -56.7% | [12] -42%

COc1ccc(N)c(N)c1
inactive: [1] 111% | [2] 97.8% | [3] 91.7% | [20] 105% | [4] 105% | [5] 117% | [6] 99.1% | [7] 97.4% | [8] 114% | [10] 101% | [11] 104% | [12] 85.7% | [13] 96.7% | [14] 107% | [15] 99.4% | [16] 105% | [17] 93.6% | [18] 99.3% | [19] 111%

CC/C=C\C[C@@H](O)C/C=C1/C(=O)C=C[C@H]1C/C=C\CCCC(=O)OC
active: [2] 2.65% | [4] -16.8% | [5] 0.223% | [9] -1.62% | [10] -31.3% | [11] -58.5% | [14] 8.72% | [15] -21.1% | [16] -82.2% | [17] -50.6% | [18] -69% | [19] -32.8%
inactive: [1] 28.7% | [3] 10.4% | [6] 80.9% | [7] 10.4% | [8] 56.5% | [12] 90.8% | [13] 33.7%

O=C(O)c1cn(C2CC2)c2cc(N3CCN(C(=O)Nc4nc(-c5ccccc5)cs4)CC3)c(F)cc2c1=O
inactive: [1] 17.2% | [2] 17.1% | [3] 23.9% | [4] 42.7% | [5] 23.3% | [6] 10.6% | [7] 21% | [9] 31.6% | [10] 29.9% | [13] 21.6% | [15] 11.3% | [17] 15.2% | [19] 52.9%
active: [8] 9.92% | [11] 4.04% | [12] 9.5% | [14] 9.17% | [16] 3.08% | [18] -81.8%

Cc1nc2ccccc2n1-c1ncnc2c1CC(C)c1ccccc1N2C (stereo not given)
inactive: [1] 96.2% | [2] 31.2% | [3] 105% | [4] 102% | [5] 94.2% | [6] 77.9% | [7] 93.9% | [8] 91.5% | [9] 71.3% | [10] 75.4% | [11] 59.5% | [12] 70.3% | [13] 86% | [14] 78.8% | [15] 67.2% | [16] 91.3% | [17] 71.2% | [18] 82.7% | [19] 91.7%

CCCCN(C)N=Nc1ccc(C(N)=O)cc1
inactive: [1] 113% | [2] 116% | [3] 111% | [20] 106% | [4] 150% | [5] 108% | [6] 101% | [7] 107% | [8] 105% | [10] 114% | [11] 107% | [12] 97.3% | [13] 105% | [14] 108% | [15] 103% | [16] 108% | [17] 98.7% | [18] 107% | [19] 104%

N#Cc1c(-c2ccc(Cl)cc2)nc(NCCO)[nH]c1=O
inactive: [1] 104% | [2] 103% | [3] 98.8% | [4] 116% | [5] 89.6% | [6] 95.3% | [7] 95.9% | [8] 107% | [9] 94.6% | [10] 102% | [11] 106% | [12] 81% | [13] 102% | [14] 98.7% | [15] 92.4% | [16] 107% | [17] 84.4% | [18] 97.3% | [19] 112%

CN1C(=O)CNC(=O)[C@H](NC(=O)c2nc3ccccc3cc2O)CSSC[C@H]1C(=O)NCCc1nc2ccccc2cc1O
active: [2] 5.35% | [9] 6.87% | [18] -11.5%
inactive: [1] 38.6% | [3] 110% | [4] 100% | [5] 46.4% | [6] 68.3% | [7] 94.2% | [8] 79.2% | [10] 99.7% | [11] 17.6% | [12] 129% | [13] 87% | [14] 71.4% | [15] 55.7% | [16] 38% | [17] 34.9% | [19] 62.8%

CN1CCN(Cc2ccc(NC(=O)c3ccc(C(C)(C)C)c(C#Cc4cnc5cccnn45)c3)cc2C(F)(F)F)CC1
inactive: [12] 74.8%
active: [1] -76.7% | [2] -53% | [3] -53.7% | [4] -78.7% | [5] -74.7% | [6] -59.9% | [7] -76.3% | [8] -37.7% | [9] -69.2% | [10] -73.2% | [11] -83.5% | [13] -63.1% | [14] -87.9% | [15] -65.6% | [16] -60.3% | [17] -71% | [18] -87.7% | [19] -68.8%

O=C1CCC/C=C\C[C@H]2C=CC(=O)/C2=C/C[C@H](CCc2cccc(C(F)(F)F)c2)O1
inactive: [12] 15.2%
active: [1] -44.6% | [2] 0.315% | [3] -25.5% | [4] -81.9% | [5] -39% | [6] -22.9% | [7] -56.7% | [8] -34.7% | [9] -30.9% | [10] -10.8% | [11] -31.9% | [13] -17.1% | [14] -93% | [15] -20.7% | [16] -82.8% | [17] -45.9% | [18] -72.6% | [19] -39.5%

COC1=C(C)C(=O)c2c(c(CCCl)c3n2CCC3O)C1=O (stereo not given)
inactive: [2] 22%
active: [1] 1.19% | [3] -55.7% | [4] -53.7% | [5] 9.6% | [6] -12% | [7] -28.8% | [8] -44.8% | [9] -14.3% | [10] 2.73% | [11] -4.05% | [12] -45.3% | [13] 2.57% | [14] -3.61% | [15] -2.49% | [16] -51% | [17] -60.5% | [18] -23.5% | [19] -27.7%

COc1ccc2c(c1)C(C)Cc1c(ncnc1-n1c(C)nc3ccccc31)N2C (stereo not given)
inactive: [1] 24.2% | [2] 11% | [3] 58.1% | [4] 14.2% | [5] 42.5% | [8] 68.3% | [9] 14.5% | [10] 22.8% | [13] 32.3% | [14] 25.6% | [15] 16.2% | [16] 20% | [17] 23.3% | [18] 25.7% | [19] 66.4%
active: [6] 6.04% | [7] 5.97% | [11] 7.08% | [12] -4.89%

c1ccc(OCc2nnc(-c3ccc(Oc4ccccc4)cc3)o2)cc1
inactive: [1] 99.1% | [2] 93.2% | [3] 101% | [4] 106% | [5] 89.2% | [6] 103% | [7] 103% | [8] 109% | [9] 98.2% | [10] 103% | [11] 103% | [12] 98.5% | [13] 103% | [14] 95.4% | [15] 78.9% | [16] 100% | [17] 90.9% | [18] 102% | [19] 116%
